Measured values as given in PubChem BioAssay (NCI).
Values joined by “and” are separate entries in the source; they are usually repeats but may differ in a detail not shown here. Identical values can stand only once. About 83,000 compounds went through this panel and 20% of them were active in at least one assay; those are over-represented in the sample as a whole.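 96-well plates, one dose, 48 hours. Percent growth reported; active if below 10.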 Active and inactive are the calls of the source.

Key:
Assay in all cases: NCI-60 one-dose screen, 48 h (100 = growth as untreated, 0 = no growth, -100 = all killed)
Conditions in all cases: 10 µM unless noted
[1] = system: HCT-15 colon
[2] = system: HT29 colon
[3] = system: SNB-75 CNS
[4] = system: SNB-19 CNS
[5] = system: U251 CNS
[6] = system: PC-3 prostate
[7] = system: SK-MEL-5 melanoma
[8] = system: UACC-62 melanoma
[9] = system: LOX IMVI melanoma
[10] = system: SK-MEL-28 melanoma
[11] = system: SK-MEL-2 melanoma
[12] = system: EKVX NSCLC
[13] = system: SN12C renal
[14] = system: UO-31 renal
[15] = system: TK-10 renal
[16] = system: ACHN renal
[17] = system: CAKI-1 renal
[18] = system: A498 renal
[19] = system: CCRF-CEM leukemia
[20] = system: MOLT-4 leukemia

Measured: growth

C=C1C(=O)O[C@H]2[C@H]1CC/C(COC(=O)NCCCCNC(=O)OC/C1=C/CC[C@@]3(C)O[C@H]3[C@H]3OC(=O)C(=C)[C@@H]3CC1)=C\CC[C@@]1(C)O[C@@H]21
active: [2] 5.38% | [8] -20.8% | [9] -22.5% | [10] -10.1% | [19] -33.6% | [20] -14.8%
inactive: [1] 81.6% | [3] 49.5% | [4] 90.9% | [5] 73.6% | [6] 67.7% | [7] 76.8% | [11] 36.4% | [12] 89% | [13] 19.6% | [14] 79.8% | [15] 20.1% | [16] 57.5% | [17] 76.8% | [18] 95.1%

COc1cc(CNC(=O)CCCC/C=C/C(C)C)ccc1O
inactive: [1] 104% and 96.9% | [2] 104% | [3] 93% and 100% | [4] 90.9% and 104% | [5] 101% and 98% | [6] 86.6% and 88.1% | [7] 97.8% and 97.5% | [8] 96.6% and 104% | [9] 89% and 86.9% | [10] 116% and 112% | [11] 93.3% and 108% | [12] 103% and 97.3% | [13] 92.4% and 91.9% | [14] 57.7% and 59% | [15] 200% and 103% | [16] 99.7% | [17] 92.1% and 82.2% | [18] 112% and 113% | [19] 55.8% and 58.3% | [20] 84.2% and 73.4%

O=C(CN1C(=O)S/C(=C\C(Cl)=C\c2ccccc2)C1=O)NC1C=CS(=O)(=O)C1 (stereo not given)
active: [1] -18.1% | [2] -6.75% | [8] -19.2% | [9] -73.5% | [10] -9.63% | [11] 9.43% | [13] -13.2% | [14] -78% | [15] -14.7% | [16] -57.5% | [19] 7.5% | [20] 4.12%
inactive: [3] 19% | [4] 40.4% | [5] 16.9% | [6] 19.7% | [7] 17.1% | [12] 17.7% | [17] 16.9% | [18] 97.2%

Cc1nc2sc(C(=O)Nc3cccc(Cl)c3C)c(N)c2cc1C(O)c1ccccc1 (stereo not given)
active: [5] 9.59% | [7] -37.5% | [13] 9.22% | [18] -11.6%
inactive: [1] 12.3% | [2] 11.8% | [3] 59.3% | [4] 34.7% | [6] 19.6% | [8] 21.4% | [9] 20.5% | [10] 53.9% | [11] 38.9% | [12] 41.6% | [14] 40.6% | [15] 49.7% | [16] 22.5% | [17] 30.9% | [19] 20.4% | [20] 13%

N#Cc1cc(-c2ccnc(Nc3ccc(NC(=O)CCl)cc3)n2)ccc1N1CCCC1
active: [1] -45.7% | [2] -56.9% | [3] -17.5% | [4] 5.98% | [5] -33.1% | [6] 8.3% | [7] -96% | [8] -71.3% | [9] -84.8% | [10] -52.4% | [11] -39.9% | [13] -39.4% | [14] -71.9% | [15] 9.16% | [16] -24.6% | [17] -40.4% | [19] 0.0905% | [20] -7.09%
inactive: [12] 12% | [18] 16.1%

CCN(c1cc(-c2ccc(CN3CCC(/C=C/S(=O)(=O)c4ccccc4)CC3)cc2)cc(C(=O)NCc2c(C)cc(C)[nH]c2=O)c1C)C1CCOCC1
inactive: [1] 54.8% | [2] 21.2% | [3] 37.5% | [4] 80.1% | [5] 66.9% | [6] 53.7% | [7] 71.9% | [8] 76.6% | [9] 68.9% | [10] 97.9% | [11] 92.5% | [12] 87.4% | [13] 63.6% | [14] 44.7% | [15] 121% | [16] 80% | [17] 51.4% | [18] 51.1% | [19] 38.2% | [20] 26.8%

N#CC(Cc1cccc2ccccc12)c1cc2ccccc2[nH]1 (stereo not given)
active: [19] -47%
inactive: [1] 88% | [2] 95.7% | [3] 88.3% | [4] 98.2% | [5] 92.3% | [6] 74.8% | [7] 95.6% | [8] 70% | [9] 90.9% | [10] 102% | [11] 113% | [12] 94.1% | [13] 90.2% | [14] 51.9% | [15] 108% | [16] 95.2% | [17] 73.7% | [18] 112% | [20] 78.2%

COc1cc(/C=C(/c2ccccc2)[N+](=O)[O-])c(OC)c2c1OCO2
active: [1] -30% | [2] 1.28% | [3] -92.6% | [4] -17.1% | [5] -92.9% | [6] -50.5% | [7] -40.9% | [8] -29.2% | [9] -87.6% | [10] -12.1% | [11] -23% | [12] -10.5% | [13] -39% | [14] -100% | [15] -88.1% | [16] -70.1% | [17] -65.2% | [18] -14% | [19] -6.26% | [20] -10.5%

O=C1OCC2=C1C(c1cccc([N+](=O)[O-])c1)c1cc3c(cc1N2CCO)CCC3 (stereo not given)
active: [1] 9.41% | [2] 3.43% | [7] 1.24% | [18] -5.04% | [19] 7.25%
inactive: [3] 41.9% | [4] 25% | [5] 13.8% | [6] 21.7% | [8] 43.9% | [9] 20.5% | [10] 53.7% | [11] 17.7% | [12] 36.8% | [13] 36.3% | [14] 39% | [15] 60.1% | [16] 27.5% | [17] 31% | [20] 14%

O=[N+]([O-])c1ccc(S(=O)Cc2ccccc2)c([N+](=O)[O-])c1 (stereo not given)
active: [1] 6.6% and -44.4% | [2] -67.6% and -20.6% | [9] -75.4% and -31.4% | [14] -24.9% and -40.3% | [16] -58.6% and -91.6% | [19] -15% and 0.711%
32.5% (inactive) and -27.2% (active): [15]
35.8% (inactive) and -14.6% (active): [17]
81.6% (inactive) and 1.31% (active): [20]
inactive: [3] 105% and 50% | [4] 92.8% and 97.7% | [5] 93.6% and 91% | [6] 93.9% and 82.8% | [7] 88% and 75.9% | [8] 54.6% and 82.2% | [10] 89.4% and 23% | [11] 82.9% and 87.7% | [12] 90.4% | [13] 62.5% and 87.4% | [18] 98% and 85.1%

N=C1/C(=C2\NC3C=CC=CC3S2)C(c2ccc(Cl)cc2)C2C(=O)N(c3ccccc3)C(=S)N12 (stereo not given)
inactive: [1] 110% | [2] 107% | [3] 106% | [4] 96.6% | [5] 101% | [6] 94.3% | [7] 99.4% | [8] 94.1% | [9] 98.2% | [10] 103% | [11] 107% | [12] 104% | [13] 99.7% | [14] 81.6% | [15] 123% | [16] 103% | [17] 99.6% | [18] 116% | [19] 101% | [20] 88.3%

Cc1cc(N2CCN(CC(=O)Nc3ccc4c(ccn4Cc4ccccc4)c3)CC2)nc(N2CCCCCC2)n1
inactive: [1] 28.2% | [3] 66.6% | [4] 57.3% | [5] 38.4% | [6] 28.2% | [7] 49.2% | [8] 43.2% | [9] 34.9% | [10] 63.4% | [11] 64% | [12] 57.5% | [13] 54.8% | [15] 73.1% | [16] 57.5% | [17] 31.9% | [19] 46.2% | [20] 44.3%
active: [2] 5.17% | [14] -1.98% | [18] 5.69%

COc1cc(/C=N/NC(=O)CCN2c3ccccc3Sc3ccccc32)cc(OC)c1OC
inactive: [1] 96.4% | [2] 90% | [3] 91.6% | [4] 90.4% | [5] 97.8% | [6] 61.4% | [7] 76.5% | [8] 62.6% | [9] 79.5% | [10] 97.5% | [11] 98.4% | [12] 72.7% | [13] 76.8% | [14] 63.7% | [15] 110% | [16] 76% | [17] 67.1% | [18] 61.1% | [19] 73.9% | [20] 71.5%
